Bioassay records as filed in PubChem BioAssay.
HCMV antiviral: blocks human cytomegalovirus replication | HFF cells, HCMV-luciferase reporter, 72 h; hits give low values | activity change, negative = inhibition, % at 57.5 µM | actives 4.5% (n = 410,000) | AID 1259415; in the data active = activity change below about -60%; inconclusive = no clear call, values can overlap the other calls; inactive = above about -39%
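After 16 h attachment at 37C, HFF cells received test compound and HCMV-luciferase (1 PFU/cell); reporter luminescence read 72 h later, data normalized against buffer-only and known inhibitor Salinomycin.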
Pf growth 48h: P. falciparum growth inhibition at 48 hours (one generation); P. falciparum luciferase growth in erythrocytes, 48 h; Potency, µM (series often up to 28.7 µM), without a hit: top-dose activity change, negative = inhibition, hits mostly inhibitors; actives 5.9% (n = 310,000); note: potency is the fitted concentration of half-maximal effect
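A one-generation exposure of luciferase-tagged malaria parasites in RPMI 1640/Albumax erythrocyte culture, 37 C and 5% CO2. Inhibition is inferred from decreased luminescence after adding detection reagent.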
FBPA Giardia inh: blocks Giardia fructose-bisphosphate aldolase activity; purified Giardia FBPA; AID 2451; A8B2U2; actives 0.71% (n = 290,000); Potency, µM (titrated, usually from 59.6 µM), inactives show at the highest dose activity, negative = inhibition, hits mostly inhibitors; note: potency is the fitted concentration of half-maximal effect; nearly all actives have a fitted effect of over 55% in size
Target sequence (A8B2U2 whole entry, looked up): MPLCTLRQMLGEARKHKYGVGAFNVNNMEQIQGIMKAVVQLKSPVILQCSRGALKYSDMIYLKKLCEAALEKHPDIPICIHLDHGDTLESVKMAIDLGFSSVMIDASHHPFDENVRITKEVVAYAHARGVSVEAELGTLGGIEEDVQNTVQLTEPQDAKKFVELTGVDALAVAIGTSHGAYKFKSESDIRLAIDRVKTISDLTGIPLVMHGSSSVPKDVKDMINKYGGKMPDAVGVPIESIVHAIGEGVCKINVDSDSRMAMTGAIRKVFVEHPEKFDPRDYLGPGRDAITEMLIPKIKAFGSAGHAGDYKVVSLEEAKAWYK
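40 nM FBPA preincubated 10 min at RT with compound (up to 57.5 uM final), then substrate plus GAPDH/TPI/NAD/arsenate coupling and diaphorase/resazurin added. Fluorescence read after 20 min at RT, 525/598 nm.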
Pf growth 96h: inhibits malaria parasite growth, 96 h | P. falciparum luciferase reporter growth, 96 h | Potency, µM (series often up to 28.7 µM), without a hit: at the highest dose activity change, negative = inhibition, actives largely listed as inhibitors | actives 6.9% (n = 320,000); note: potency is the fitted concentration of half-maximal effect
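Two-generation exposure (96 h) targets delayed-death phenotype. Reporter parasites carrying integrated firefly luciferase, in red cells at 2% hematocrit and 0.05% parasitemia final, kept at 37 C, 5% CO2; luminescence loss indicates inhibition.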
Sm TGR block: blocks Schistosoma mansoni thioredoxin glutathione reductase. Q962Y6. purified TGR, DTNB reduction, TNB absorbance 405 nm. Potency, µM (doses to about 114 µM), for the others: top-dose activity change, negative = inhibition, usual class: inhibitors. actives 3% (n = 360,000). AID 485364; note: potency is the fitted concentration of half-maximal effect; nearly all actives have a fitted effect of over 60% in size
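TGR 20 nM + NADPH 100 uM (dispensed conc.), cpd preinc 15 min RT; start with NADPH (500 uM addition) then DTNB (15 mM addition). Kinetic TNB absorbance, 405 nm filter. Four-parameter Hill fit across titration.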
Active calls of the source: *; ? = inconclusive; nt = not tested or not shown. Sampled rows, rich in hits. Any-hit rate of the full collection: about 14%. Unless noted, calls come from the whole dose curve; as a rule, active = well fitted curve in the direction sought with a large enough effect; inconclusive = small, poorly fitted or top-dose-only effect, or another doubt; inactive = no such curve, though single readings can be large; an effect the other way counts as inactive or inconclusive. % is set by controls: 0 for no effect and ±100 for the full control effect.

SMILES	HCMV antiviral	Pf growth 48h	FBPA Giardia inh	Pf growth 96h	Sm TGR block
COc1ccc(S(=O)(=O)N2CCCN(Cc3cccc(F)c3)CC2)cc1	-35	19%	-1%	12µM*	-6%
Cc1nc(-c2ccc(-n3nncc3-c3ccco3)cc2)cs1	-16	27%	-4%	19%	50µM*
CCCC(=O)N(C)c1nnc(-c2ccc(OC)cc2)s1	-22	76%	2%	10µM*	-1%
COc1ccc2[nH]cc(CCNC(=O)CCC3CCCCC3)c2c1	-28	-7%	0%	?	-6%
COc1ccc(-c2noc(CN3CCCC(OCc4ccccn4)C3)n2)cc1 (centres undefined)	0	?	-12%	?	35µM*
COc1nc(NC(C)(C)C)nc(Oc2ccc(=O)n(C)n2)n1	-9	nt	-1%	12µM*	0%
COc1ccc(Cn2c(N)c(C#N)c3nc4ccccc4nc32)cc1	-14	4.7µM*	?	?	-16%
O=C(O)c1cccc(S(=O)(=O)N(Cc2ccccc2)c2ccc(Cl)cc2)c1	?	6%	3%	7%	-3%
CC(C)(C)OC(=O)N(CC1CCNCC1)C(=O)c1[nH]c(C(F)(F)F)nc1-c1ccccc1	-19	nt	nt	nt	nt
CCCCOc1ccc(Cn2c(=O)sc3ccccc32)cc1	3	nt	nt	nt	15%
COCCn1c(N)c(C#N)c2nc3ccccc3nc21	-29	-4%	-24%	nt	8%
COc1ccc(C(=O)CC(=O)C(=O)Nc2ccc(C)c(Cl)c2)cc1	-7	nt	-16%	14%	-19%
CCOC(=O)C1=C(COC(=O)c2ccc(Cl)cc2[N+](=O)[O-])NC(=O)NC1C (centres undefined)	7	19%	nt	35%	-3%
Cn1c(=O)n(C)c2cc([N+](=O)[O-])c(N3CCN(C(=O)c4ccccc4Br)CC3)cc21	?	-16%	0%	9%	nt
CCc1nn(CC(=O)NCCCN(Cc2ccccc2)C(C)C)c(=O)c2cc3sccc3n12	-63*	-6%	3%	?	1%
COCCn1c(=O)c(-c2ccccc2)nc2cnc(Nc3cccc(OC)c3)nc21	nt	nt	1%	nt	nt
O=C(/C=C/[C@H]1O[C@@H](n2ccc(=O)[nH]c2=O)[C@H](O)[C@@H]1O)NCc1cccs1	18	nt	nt	nt	nt
CC#CC(=O)N1CCC(CCC(=O)N(C)Cc2ccccc2)CC1	?	?	9%	2%	-15%
CCn1c(SCC(=O)c2[nH]c(C)c(C(C)=O)c2C)nnc1-c1ccccc1	-37	-14%	-4%	?	1%
C=C1[C@@H]2CC[C@H](C2)C1(C)C	nt	1%	0%	-3%	nt
C=CCOc1ccccc1CNCCc1ccc(S(N)(=O)=O)cc1	10	2%	0%	38%	3%
COc1ccc(C(=O)Cn2c(C(C)=O)nc3ccccc32)cc1	-64*	nt	nt	nt	nt
O=C(NCc1ccccc1)C(c1ccc(Cl)cc1)N(C(=O)c1csnn1)C1CC1 (centres undefined)	-63*	-6%	18%	?	2%
CCCCN1CN(Cc2ccccc2)CNC1=S	?	-20%	4%	9.3µM*	-7%
CCNc1nc(NC(C)(C)C)nc(Oc2ccc(=O)n(C)n2)n1	17	nt	nt	nt	0%
SMILES	HCMV antiviral	Pf growth 48h	FBPA Giardia inh	Pf growth 96h	Sm TGR block
O=P(O)(CCc1ccccn1)CN1CCOCC1	5	nt	-1%	5.2µM*	1%
OC[C@@H]1CN(Cc2ccc3c(c2)OCO3)C[C@H](n2cnc3c(NC4CCC4)ncnc32)O1	15	nt	nt	nt	nt
c1ncc(CC2CCNCC2)[nH]1	nt	nt	1%	nt	nt
CCOC(=O)C1CCN(C(=O)c2oc3ccc(S(=O)(=O)N4CC(C)CC(C)C4)cc3c2C)CC1 (centres undefined)	-33	2.3µM*	10%	31%	2%
CCOC(=O)C1CCCN(C2CC(=O)N(c3cccc(C)c3)C2=O)C1 (centres undefined)	8	7%	-21%	-37%	25µM*
O=C(O)c1cc(Cl)c2c(c1)[C@@H]1C=CC[C@@H]1[C@H](c1ccc(S(=O)(=O)N3CCOCC3)cc1)N2	nt	5%	-25%	-8%	14µM*
COc1ccc2cnn(CCOc3cc(C)ccc3C(C)C)c(=O)c2c1OC	-37	?	-4%	10µM*	-2%
Cc1ccc(C2C(C#N)=C(N)SC(N)=C2C#N)o1	nt	15%	?	4%	22µM*
Cc1cc(Cl)ccc1NS(=O)(=O)c1ccc2c(c1)CC(C)N2C(=O)C1CCC1 (centres undefined)	-27	nt	nt	nt	2%
OCC[C@H]1C[C@H](O)[C@@H](O)[C@@]2(OCCCc3ccccc32)O1	4	?	nt	59%	17%
CCN1CCN(c2ccc(S(=O)(=O)N3CCOCC3)cc2NC(=O)C(C)Oc2ccc(Cl)cc2)CC1 (centres undefined)	21	12µM*	nt	?	1%
CC[C@@]1(O)C(=O)OCc2c1cc1n(c2=O)Cc2cc3c(CN(C)C)c(O)ccc3nc2-1	-97*	8.5µM*	-15%	11µM*	nt
Cc1sc2nc(CSc3ccccc3)nc(N3CCN(C)CC3)c2c1C	?	-17%	5%	-76%	-8%
COc1ccc(OC)c(NC(=O)C2CCCN2C(=O)OCc2ccccc2)c1 (centres undefined)	15	13µM*	2%	15%	-6%
CC(=O)c1ccc(CCCC(=O)O)cc1	-2	1%	4%	9%	-7%
COc1ccc(-c2cn3cccnc3n2)cc1NC(=O)C1CC1	59	25%	0%	9.3µM*	5%
COc1cccc(C(=O)OCC(=O)c2ccc(S(=O)(=O)N3CCCCC3)cc2)c1OC	-100*	?	nt	-16%	-9%
CCOC(=O)c1c(C)[nH]c(C(=O)OCC(=O)Nc2ccccc2)c1C	-6	-8%	nt	?	-4%
CC(C)c1cc(CNC(=O)c2cc(COc3cncc(Cl)c3)on2)on1	-32	?	0%	?	-21%
CSc1ccc(/C=N/NC(=O)CNc2cccc3ccccc23)cc1	2	3%	-7%	10%	5%
COCCN(C(=O)c1csnn1)C(C(=O)NC1CCCCC1)c1ccc(Cl)cc1 (centres undefined)	-99*	-5%	-5%	-5%	-11%
Cc1cc(C)n2cc(CSCc3ccco3)nc2n1	-15	2%	-15%	3%	40µM*
CC(C)(C)C(=O)NC1CCN(C(=O)N2CCCC2)CC1	31	6%	4%	?	0%
O=C(CN(C(=O)c1csnn1)c1ccccc1)NCCc1ccccc1	13	0%	10%	61%	-4%
Cc1ccc(Oc2c(C)nc(-c3ccccc3)[nH]c2=O)cc1	-32	1µM*	11%	1.7µM*	6%
COc1ccc(C(=O)c2ccc(C)cc2)c(O)c1	52	54%	nt	45%	nt
O=c1c(S(=O)(=O)c2ccccc2)cn(Cc2cccc(F)c2)c2cc(N3CCOCC3)c(F)cc12	-71*	nt	nt	nt	0%
